Data reported in PubChem BioAssay (EPA / NIEHS).
The source made the active and inactive calls. How the source made its calls: active means hit-call score of the fitted dose curve at least 0.9, where 1 is the maximum; inactive means score below 0.9.

read-out: 3-Hydroxy-3-Methylglutaryl-CoA Synthase 2 (HMGCS2), HMGCS2 (gene 3158); experiment: LTEA_HepaRG_HMGCS2: Life Technologies and Expression Analysis (LTEA) Assay for 3-Hydroxy-3-Methylglutaryl-CoA Synthase 2 (HMGCS2) using HepaRG (AID 2283504); settings: mRNA level, 48 h; actives raise or lower the signal
Experimental: LTEA_HepaRG is a cell based, multiplexed-readout assay that uses HepaRG, a human liver cell line, with measurements taken at 48 hours after chemical dosing on a 96-well plate.LTEA_HepaRG_HMGCS2 is one of 102 assay component(s) measured in the LTEA HepaRG cell culture assay. It is a marker of Steatosis.Data from the assay component LTEA_HepaRG_HMGCS2 was analyzed into 1 endpoint. This assay endpoint, LTEA_HepaRG_HMGCS2, was analyzed with bidirectional fitting relative to DMSO as the negative control and baseline of activity. Using a type of inducible reporter, measures of mRNA induction for gain or loss-of-signal activity can be used to understand regulation of transcription factor activity. To generalize the intended target to other relatable targets, this assay endpoint is annotated to the lyase intended target family, where the subfamily is HMG-CoA synthase.
A total of 1060 chemcials from the ToxCast library were tested in eight-point concentration-response experiments. Cell culture and cytotoxicity assays were conducted at Thermo Fisher Scientific's Custom Services facility (Madison, WI). A single lot of human HepaRG cells (Thermo Fisher Scientific, Frederick, MD) was used for the cell culture experiments. 96-well format collagen type I coated plates of human HepaRG cells were prepared using established methods. Briefly, cryopreserved HepaRG cells were thawed, plated at a density of approximately 100,000 cells/well in HepaRG Thaw, Plate, and General Purpose media (HPRG770, Thermo Fisher Scientific), and incubated for 48 hours. 0.5% DMSO was selected as vehicle control to balance the requisite need of DMSO in HepaRG cultures to maintain differentiation (for example, baseline metabolism, proportions of hepatocytes vs. cholangiocytes), while enabling further hepatic receptor pathway activation (for example, PXR and CAR) in response to chemical exposure. 48 hours after plating, the culture medium was replaced with HepaRG Serum-Free Incudtion Media. Cells were exposed to each test chemical in duplicate and maintained in CO2 incubators for another 48 hours. Chemical plates were thawed to room temperature and 200x concentrations of treatment groups were prepared. 8-point conentration-reponse curves were made with the highest exposure at 100 uM, followed by half-log dilutions, all in 0.5% DMSO. Each test plate contained variouse controls, induction positive controls (1mM phenobarbital), cytotoxicity positive controls ([…] aflatoxin B1), vehicle controls (0.5% DMSO), and total lysis controls (0.5% DMSO). Cell morphology images were taken using an Essen IncuCyte FLR automated microscope, with six 96-well plates imaged in about 24 minutes. Images were captured and exported and JPEG files. Spent culture media was transfered to black-well plates for the LDH assay, and remaining media was sorted at -80 C for later use. Cells were treated with RLT buffer and frozen until shipped for gene expression analysis. Total RNA was isolated from the cell suspension in 75 uL of Buffer RLT (Qiagen, Germantown, MD 20874) by Quintiles/Expression Analysis (Durham, NC) using a custom isolation procedure. Total RNA from each plate well was transferred to a preamplification plate. Fluidigm's 96.96 Dynamic ArrayTM (Fluidigm, Amsterdam, the Netherlands) technology was used for gene expression analyses by quantitative reverse transcription polymerase chain reaction (qRT-PCR, performed by Quintiles/Expression Analysis, Durham, NC)89. Standard TaqManTM Assays (Applied Biosystems/ThermoFisher Scientific, Foster City, CA) were used to assess the expression of 93 genes selected based on their selectivity and sensitivity to important hepatic receptors known to be modulated by environmental chemicals; importance in human hepatocyte functionality; and hepatotoxicity. […]

outcome, inactive:
CCN(Cc1cccc(S(=O)(=O)O)c1)c1ccc(C(=C2C=CC(=[N+](CC)Cc3cccc(S(=O)(=O)O)c3)C=C2)c2ccccc2S(=O)(=O)[O-])cc1
OCCO
CC/C(=C(/CC)c1ccc(O)cc1)c1ccc(O)cc1
Oc1ccc2ccccc2c1
Cc1cn([C@H]2C[C@H](N=[N+]=[N-])[C@@H](CO)O2)c(=O)[nH]c1=O
CCCC(=O)OCCC(C)C
O=C=NCCCCCCN=C=O
O=C(O)Cn1c(=O)n(Cc2ccc(Br)cc2F)c(=O)c2ccc(Cl)cc21
CCCCCCCCCC(=O)O
Clc1cc(Cl)c2c(c1)N=C1CCCCCN1C2
O=C(OCCCCCCOC(=O)c1ccccc1)c1ccccc1
COCC(C)OCC(C)OCC(C)O (stereo not given)
Oc1ccccc1
CCCCCCCCCCCCO
O=C1CCC(C2CCCCC2)CC1
CCCCCCCCCCCO
CCCCCCCCOC(=O)c1cc(O)c(O)c(O)c1
O=c1ccc2ccccc2o1
CO[C@H]1/C=C/O[C@@]2(C)Oc3c(C)c(O)c4c(O)c(c(/C=N/N5CCN(C)CC5)c(O)c4c3C2=O)NC(=O)/C(C)=C\C=C\[C@H](C)[C@H](O)[C@@H](C)[C@@H](O)[C@@H](C)[C@H](OC(C)=O)[C@@H]1C
CC(C)(O)c1ccc(CNC(=O)c2cccnc2Oc2ccc3nonc3c2)cc1

AC50, active:
Cc1cc2c(cc1C(F)(F)F)N(C(=O)Nc1ccc(Oc3cccnc3C)nc1)CC2 29.2 µM
Cc1c2ccccc2c(C)c2c1ccc1ccccc12 52.5 µM
CCCOC(=O)c1cc(O)c(O)c(O)c1 50 µM
CC[C@H](NC(=O)c1cc(F)ccc1NS(=O)(=O)c1cccc2cccnc12)c1ccccc1 37.6 µM
c1ccc(C[n+]2cccc3ccccc32)cc1 31 µM
NC(=O)c1nc(-c2cccc(-c3cc(F)ccc3OCC(F)(F)C(F)(F)F)c2)n[nH]1 50 µM
O=C(Nc1ccc(Cl)cc1)Nc1ccc(Cl)c(Cl)c1 28.6 µM
CC(=O)N1CCN(c2ccc(OC[C@H]3CO[C@](Cn4ccnc4)(c4ccc(Cl)cc4Cl)O3)cc2)CC1 12.4 µM
NCc1cccc(C2CCN(C(=O)c3ccc(C#Cc4ccccc4F)o3)CC2)c1 93.8 µM
CN(C)C(=O)C1(N2CCCCC2)CCN(CC[C@@]2(c3ccc(Cl)c(Cl)c3)CN(C(=O)c3ccccc3)CCO2)CC1 68.6 µM
Cc1ccc2oc(CN(Cc3ccccc3)C(=O)Nc3c(F)cc(F)cc3F)c(-c3ccc(Cl)cc3)c2c1 44.2 µM
Cc1oc2c(NC(=O)c3c(Cl)cccc3Cl)cccc2c1C(C)(C)O 52.8 µM
CCN(CC)C(=O)c1cc(S(=O)(=O)Cc2ccccc2)c(N2CCC(c3ccccc3)CC2)cc1N(CC)CCN(C)C 35.5 µM
CC(C)(c1cc(Br)c(O)c(Br)c1)c1cc(Br)c(O)c(Br)c1 89.2 µM
CCCCCCCCCCCC[N+](C)(C)C 95.9 µM
Cc1occc1C(=O)Nc1ccc(C(=O)N2CCC(F)(F)/C(=C\C(=O)N3CCC(N4CCCCC4)CC3)c3ccccc32)cc1 31.2 µM
CN1C(=O)N(c2ccccc2Br)Cc2cnc(Nc3ccc4c(c3)OCC(CO)O4)nc21 (stereo not given) 75.4 µM
COc1cc(C(=O)NC2CCN(C)CC2)ccc1Nc1ncc2c(n1)N(C1CCCC1)CC(F)(F)C(=O)N2C 10.5 µM
CC(C)(C)c1csc(-c2cc3cc(OCc4ccccc4CC(=O)O)ccc3o2)n1 31.6 µM
Clc1ccccc1C(c1ccccc1)(c1ccccc1)n1ccnc1 24.3 µM
